Source: the supplement of paper PMC3545927
The list shows a part of the results. No count for the full screen is at hand.

B1: HC1267 (peptide)
chain: CAATCTANHDAGNASASA
B2: HC1463 (peptide)
chain: CAAVMGSSYGAGNASASA
B3: HC545 (peptide)
chain: CALVFFCFAWAGNASASA
B4: FS-1598 (peptide)
chain: CAKYNRGRRKAGNASASA
B5: HC956 (peptide)
chain: CAATVCARAQAGNASASA
B6: FS-453 (peptide)
chain: CAKSNRFRRQAGNASASA
B7: FS-521 (peptide)
chain: CAAKRRFRRQAGNASASA
B8: FS-1443 (peptide)
chain: CAAKRRTRRQAGNASASA
B9: HC1441 (peptide)
chain: CAKNEVFCVQAGNASASA
B10: FS-1018 (peptide)
chain: CAKNNRGRRQAGNASASA
B11: HC167 (peptide)
chain: CARNTNRRPQAGNASASA
B12: HC1973 (peptide)
chain: CAERTTPCSGAGNASASA
B13: HC106 (peptide)
chain: CAVVCCFMSYAGNASASA
B14: HC7 (peptide)
chain: CAMEEWSQHLAGNASASA
B15: FS-1001 (peptide)
chain: CAGMLRQRRPAGNASASA
B16: FS-783 (peptide)
chain: CAGKRRFRRQAGNASASA
B17: FS-2121 (peptide)
chain: CAKARRFVEQAGNASASA
B18: FS-1322 (peptide)
chain: CAFAERSGRGAGNASASA
B19: FS-530 (peptide)
chain: CAGHGRQERSAGNASASA
B20: FS-1588 (peptide)
chain: CAFAERQRRSAGNASASA
B21: FS-1458 (peptide)
chain: CAGTTRQRRSAGNASASA
B22: FS-163 (peptide)
chain: CAGRHCVRRSAGNASASA
B23: HC742 (peptide)
chain: CAGSSGGPLLAGNASASA
B24: HC2422 (peptide)
chain: CAEVPCHRPQAGNASASA
B25: HC1995 (peptide)
chain: CAHVCCSMSYAGNASASA
B26: HC2576 (peptide)
chain: CASTPCSAHGAGNASASA
B27: HC630 (peptide)
chain: CAIKLGALTGAGNASASA
B28: HC1021 (peptide)
chain: CAGMMLAEQFAGNASASA
B29: FS-707 (peptide)
chain: CARHRRQRRSAGNASASA
B30: FS-1411 (peptide)
chain: CASKRDHRRSAGNASASA
B31: FS-90 (peptide)
chain: CASCARHRRSAGNASASA
B32: FS-1825 (peptide)
chain: CARHRRLRGPAGNASASA
B33: HC1754 (peptide)
chain: CAMEECSQKLAGNASASA
B34: FS-2723 (peptide)
chain: CARMRRDGWPAGNASASA
B35: FS-2000 (peptide)
chain: CARDGRDGTPAGNASASA
B36: FS-2496 (peptide)
chain: CARMRRPPGGAGNASASA
B37: FS-3001 (peptide)
chain: CARMRRALVFAGNASASA
B38: FS-2725 (peptide)
chain: CARMRRRPGPAGNASASA
B39: HC762 (peptide)
chain: CATTMRSPVFAGNASASA
B40: HC923 (peptide)
chain: CACAWYELTPAGNASASA
B41: FS-2837 (peptide)
chain: CARTTRSVVHAGNASASA
B42: FS-1754 (peptide)
chain: CARMVRSVKVAGNASASA
B43: FS-1704 (peptide)
chain: CARFRRGLDNAGNASASA
B44: HC2234 (peptide)
chain: CAEVVTSTKVAGNASASA
B45: FS-2396 (peptide)
chain: CARMTRSVDNAGNASASA
B46: FS-1695 (peptide)
chain: CARELRNVGVAGNASASA
B47: FS-1703 (peptide)
chain: CARFRRGARSAGNASASA

Target: furin, P09958
Sequence (P09958 whole entry): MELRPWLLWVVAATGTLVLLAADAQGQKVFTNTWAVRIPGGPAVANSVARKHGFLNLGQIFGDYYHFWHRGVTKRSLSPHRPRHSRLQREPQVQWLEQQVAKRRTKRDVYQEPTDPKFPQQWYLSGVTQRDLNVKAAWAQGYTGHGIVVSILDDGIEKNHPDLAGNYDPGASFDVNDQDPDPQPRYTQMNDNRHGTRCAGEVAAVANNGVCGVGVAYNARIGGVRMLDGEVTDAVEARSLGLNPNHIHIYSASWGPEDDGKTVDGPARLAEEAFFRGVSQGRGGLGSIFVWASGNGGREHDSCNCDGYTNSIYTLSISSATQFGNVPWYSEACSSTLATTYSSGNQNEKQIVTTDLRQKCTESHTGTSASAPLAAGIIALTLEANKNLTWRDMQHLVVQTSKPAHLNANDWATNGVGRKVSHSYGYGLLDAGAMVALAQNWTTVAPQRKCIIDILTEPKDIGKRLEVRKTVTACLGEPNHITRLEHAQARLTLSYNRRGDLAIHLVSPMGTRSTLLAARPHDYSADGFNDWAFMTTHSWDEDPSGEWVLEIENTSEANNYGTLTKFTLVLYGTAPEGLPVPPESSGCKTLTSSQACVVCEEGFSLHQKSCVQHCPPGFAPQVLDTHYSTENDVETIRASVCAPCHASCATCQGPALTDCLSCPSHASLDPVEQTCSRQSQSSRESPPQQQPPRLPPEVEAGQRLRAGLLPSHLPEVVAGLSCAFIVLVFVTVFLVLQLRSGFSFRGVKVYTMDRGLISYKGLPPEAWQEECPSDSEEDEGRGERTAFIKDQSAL
Experiment: furin cleavage Z-score vs untreated control; higher = more cleavage, active = 3.5 or more, inactive = 1 or less, 8 variable residues between constant flanks
Outline: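 Sequencing of released DNA, tagged with adapters by PCR, gave read counts used as abundance. That DNA was freed when purified furin cut N-terminally bead-bound 8-mer peptides fused to a cDNA oligonucleotide, in 0.01 ml reactions at 1:10 enzyme:substrate in 50 mM HEPES pH 7.5 with CaCl2 and NaCl, lasting 7.5, 15 or 30 min. The cleavage Z-score was the lowess-adjusted log count versus furin-free reactions, scaled by median absolute deviation.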

| Sequence | furin cleavage Z-score (7.5 min) | furin cleavage Z-score (15 min) | furin cleavage Z-score (30 min) |
| --- | --- | --- | --- |
| B1 | -0.592 (inactive) | 0.126 (inactive) | 0.634 (inactive) |
| B2 | -0.652 (inactive) | 0.469 (inactive) | -0.776 (inactive) |
| B3 | -0.625 (inactive) | -0.493 (inactive) | -2.31 (inactive) |
| B4 | -1.68 (inactive) | 1.26 | 2.34 |
| B5 | -0.452 (inactive) | 0.685 (inactive) | -0.234 (inactive) |
| B6 | 9.35 (active) | 7.39 (active) | 5.76 (active) |
| B7 | 11.3 (active) | 11.5 (active) | 9.92 (active) |
| B8 | 9.31 (active) | 8.38 (active) | 7.06 (active) |
| B9 | -0.977 (inactive) | -0.752 (inactive) | -0.637 (inactive) |
| B10 | 8.48 (active) | 8.87 (active) | 9.25 (active) |
| B11 | 0.367 (inactive) | 0.97 (inactive) | -0.345 (inactive) |
| B12 | -0.657 (inactive) | 0.759 (inactive) | 0.0382 (inactive) |
| B13 | 0.2 (inactive) | -0.139 (inactive) | -1.5 (inactive) |
| B14 | -0.124 (inactive) | 0.451 (inactive) | 0.398 (inactive) |
| B15 | -1.01 (inactive) | -1.53 (inactive) | -1.03 (inactive) |
| B16 | 8.34 (active) | 7.16 (active) | 6.56 (active) |
| B17 | -0.772 (inactive) | 0.447 (inactive) | -0.0659 (inactive) |
| B18 | -0.454 (inactive) | 0.465 (inactive) | 0.178 (inactive) |
| B19 | 1.31 | 3.84 (active) | 3.39 |
| B20 | 11.1 (active) | 11 (active) | 10.4 (active) |
| B21 | 9.35 (active) | 9.67 (active) | 7.94 (active) |
| B22 | 3.46 | 4.86 (active) | 4.64 (active) |
| B23 | -1.42 (inactive) | -0.944 (inactive) | -0.396 (inactive) |
| B24 | 1.53 | 0.977 (inactive) | -0.457 (inactive) |

| Sequence | furin cleavage Z-score (7.5 min) | furin cleavage Z-score (15 min) | furin cleavage Z-score (30 min) |
| --- | --- | --- | --- |
| B25 | -0.946 (inactive) | -0.551 (inactive) | -0.241 (inactive) |
| B26 | -0.871 (inactive) | 0.825 (inactive) | -0.885 (inactive) |
| B27 | -0.745 (inactive) | -0.643 (inactive) | -1.94 (inactive) |
| B28 | 0.171 (inactive) | 0.335 (inactive) | -0.461 (inactive) |
| B29 | 10.1 (active) | 10.5 (active) | 8.1 (active) |
| B30 | 1.79 | -0.35 (inactive) | 0.449 (inactive) |
| B31 | 4.64 (active) | 3.79 (active) | 4.71 (active) |
| B32 | -1.67 (inactive) | -0.893 (inactive) | -1.28 (inactive) |
| B33 | 1.17 | 0.659 (inactive) | 1.26 |
| B34 | 2.95 | 4.8 (active) | 5.65 (active) |
| B35 | 0.0974 (inactive) | -0.249 (inactive) | 0.34 (inactive) |
| B36 | -0.899 (inactive) | -0.697 (inactive) | -0.784 (inactive) |
| B37 | 4.84 (active) | 4.35 (active) | 6.45 (active) |
| B38 | 0.305 (inactive) | 1.58 | 1.1 |
| B39 | -1.56 (inactive) | -0.725 (inactive) | -0.54 (inactive) |
| B40 | -0.0785 (inactive) | 0.676 (inactive) | -1.48 (inactive) |
| B41 | -0.34 (inactive) | 0.171 (inactive) | 0.71 (inactive) |
| B42 | 3.01 | 4.69 (active) | 6.85 (active) |
| B43 | 10.1 (active) | 8.75 (active) | 7.17 (active) |
| B44 | 0.581 (inactive) | 0.63 (inactive) | -0.359 (inactive) |
| B45 | 10.7 (active) | 10.3 (active) | 7.86 (active) |
| B46 | -1.56 (inactive) | 0.756 (inactive) | -0.781 (inactive) |
| B47 | 10.1 (active) | 10.3 (active) | 8.23 (active) |
